Data on seven sequences can be found in paper PMC4081100, “A DNA-binding-site landscape and regulatory network analysis for NAC transcription factors in Arabidopsis thaliana”.

Test in all cases: universal protein binding microarray (PBM); transcription factors of Arabidopsis thaliana; high values mean tight binding
For one test, the target named is T1, GST-ANAC092(1-176) (Arabidopsis thaliana, UniProt Q9FKA0 1-176).
T1 sequence: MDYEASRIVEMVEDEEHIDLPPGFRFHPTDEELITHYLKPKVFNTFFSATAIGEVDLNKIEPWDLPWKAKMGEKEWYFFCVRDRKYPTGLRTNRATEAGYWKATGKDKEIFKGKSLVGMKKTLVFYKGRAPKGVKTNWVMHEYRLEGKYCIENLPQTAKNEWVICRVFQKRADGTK
To be noted: protein: recombinant; tags: GST; chain copies: 2; dsDNA, one strand shown. The essentials: (§1)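 Binding is expressed as the normalised enrichment score (E-score). Proteins carrying a GST tag, whether NAC-domain, full-length or DNA-binding-domain forms, were induced in cells, and zinc acetate was added for zinc-finger proteins. After purification on glutathione–Sepharose 4B and quantification by A280 or anti-GST western blot, each was applied in duplicate at 200 to 500 nM final to custom all-10-mer Agilent 4 × 180K arrays made double-stranded by primer extension. Gapped and ungapped 8-mers were scored.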

The target of a further test is GST-NTL6(1-168) (Arabidopsis thaliana, UniProt Q9SCK6 1-168). Particulars: protein: recombinant; tags: GST; chain copies: 2; dsDNA, one strand shown. A digest of the protocol: as §1
GST-NTL6(1-168), sequence (Q9SCK6 1-168): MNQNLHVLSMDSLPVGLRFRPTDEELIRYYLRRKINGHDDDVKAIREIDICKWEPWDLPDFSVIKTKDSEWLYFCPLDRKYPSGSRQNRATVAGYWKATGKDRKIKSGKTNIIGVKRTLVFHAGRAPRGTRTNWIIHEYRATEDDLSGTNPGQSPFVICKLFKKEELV
A further test addresses T2, GST-ANAC019 NAC domain (Arabidopsis thaliana, UniProt Q9C932 14-162).
T2 sequence: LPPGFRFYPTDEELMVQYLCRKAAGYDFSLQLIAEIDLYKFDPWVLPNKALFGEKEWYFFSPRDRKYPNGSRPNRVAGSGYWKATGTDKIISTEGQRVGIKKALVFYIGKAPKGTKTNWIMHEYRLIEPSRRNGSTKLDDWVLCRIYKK
To be noted: protein: recombinant; tags: GST; chain copies: 2; dsDNA, one strand shown. The essentials:
as §1

The target of a further test is T3, GST-ANAC055(1-171) (Arabidopsis thaliana, UniProt Q9LDY8 1-171).
T3 sequence: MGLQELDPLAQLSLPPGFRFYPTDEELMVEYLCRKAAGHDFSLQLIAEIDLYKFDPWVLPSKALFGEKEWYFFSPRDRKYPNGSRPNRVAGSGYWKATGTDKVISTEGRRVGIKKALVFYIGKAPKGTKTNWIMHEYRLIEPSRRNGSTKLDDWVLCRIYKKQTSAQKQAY
To be noted: protein: recombinant; tags: GST; chain copies: 2; dsDNA, one strand shown. The essentials:
as §1

The next test has as its target T4, GST-ATAF1 NAC domain (Arabidopsis thaliana, UniProt Q39013 7-158).
T4 sequence: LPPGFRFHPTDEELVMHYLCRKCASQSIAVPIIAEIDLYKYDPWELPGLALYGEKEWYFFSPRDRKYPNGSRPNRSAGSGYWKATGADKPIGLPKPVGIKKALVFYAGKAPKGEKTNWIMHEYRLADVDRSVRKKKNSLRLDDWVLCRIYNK
To be noted: protein: recombinant; tags: GST; chain copies: 2; dsDNA, one strand shown. A digest of the protocol: as §1

The target in test [1] is T5, GST-ANAC092(1-285) full length (Arabidopsis thaliana, UniProt Q9FKA0 1-285).
T5 sequence: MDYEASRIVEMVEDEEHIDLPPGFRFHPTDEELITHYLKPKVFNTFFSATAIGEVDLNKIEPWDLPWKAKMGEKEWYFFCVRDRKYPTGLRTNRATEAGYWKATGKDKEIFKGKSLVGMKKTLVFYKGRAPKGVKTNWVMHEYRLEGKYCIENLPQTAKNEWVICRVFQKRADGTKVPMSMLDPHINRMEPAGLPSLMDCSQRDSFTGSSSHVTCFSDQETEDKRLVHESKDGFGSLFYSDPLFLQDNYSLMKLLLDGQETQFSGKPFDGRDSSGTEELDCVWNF
Particulars: protein: recombinant; tags: GST; chain copies: 2; dsDNA, one strand shown. A digest of the protocol:
as §1

A further test has as its target T6, GST-NAP(1-166) (Arabidopsis thaliana, UniProt O49255 1-166).
T6 sequence: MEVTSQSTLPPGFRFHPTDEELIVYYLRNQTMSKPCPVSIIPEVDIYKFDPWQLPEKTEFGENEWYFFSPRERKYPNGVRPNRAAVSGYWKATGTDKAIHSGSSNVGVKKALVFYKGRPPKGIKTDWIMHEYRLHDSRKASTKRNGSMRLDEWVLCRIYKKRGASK
To be noted: protein: recombinant; tags: GST; chain copies: 2; dsDNA, one strand shown. A digest of the protocol:
as §1

A further test addresses T7, GST-NST2(1-184) (Arabidopsis thaliana, UniProt Q9M274 1-184).
T7 sequence: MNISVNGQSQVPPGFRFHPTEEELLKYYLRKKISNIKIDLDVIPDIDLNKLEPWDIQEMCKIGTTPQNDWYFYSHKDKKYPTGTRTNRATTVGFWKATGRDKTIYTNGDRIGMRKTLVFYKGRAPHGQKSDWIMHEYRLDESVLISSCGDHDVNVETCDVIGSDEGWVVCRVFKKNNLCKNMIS
Particulars: protein: recombinant; tags: GST; chain copies: 2; dsDNA, one strand shown. The essentials:
as §1

For the next test, the target named is T8, GST-NTL8 NAC domain (Arabidopsis thaliana, UniProt Q9XIN7 14-156).
T8 sequence: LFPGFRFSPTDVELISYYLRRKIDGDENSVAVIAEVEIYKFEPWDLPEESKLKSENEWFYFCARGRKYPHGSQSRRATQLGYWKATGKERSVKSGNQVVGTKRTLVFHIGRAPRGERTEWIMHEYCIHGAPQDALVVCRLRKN
To be noted: protein: recombinant; tags: GST; chain copies: 2; dsDNA, one strand shown. A digest of the protocol: as §1

In another test the target is T9, GST-SND1(1-203) (Arabidopsis thaliana, UniProt Q9LPI7 1-203).
T9 sequence: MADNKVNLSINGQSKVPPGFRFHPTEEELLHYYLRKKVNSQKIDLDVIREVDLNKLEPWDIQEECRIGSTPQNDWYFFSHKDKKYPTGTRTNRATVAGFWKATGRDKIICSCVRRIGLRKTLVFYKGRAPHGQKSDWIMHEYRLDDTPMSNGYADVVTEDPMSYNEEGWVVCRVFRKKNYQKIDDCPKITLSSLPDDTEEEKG
To be noted: protein: recombinant; tags: GST; chain copies: 2; dsDNA, one strand shown. A digest of the protocol:
as §1

A further test addresses T10, GST-VND3 NAC domain (Arabidopsis thaliana, UniProt Q9FH59 12-162).
T10 sequence: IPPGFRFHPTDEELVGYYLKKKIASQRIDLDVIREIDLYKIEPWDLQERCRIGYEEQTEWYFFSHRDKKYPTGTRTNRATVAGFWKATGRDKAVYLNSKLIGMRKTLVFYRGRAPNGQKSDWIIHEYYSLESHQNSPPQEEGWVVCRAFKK
Particulars: protein: recombinant; tags: GST; chain copies: 2; dsDNA, one strand shown. A digest of the protocol: as §1

The target in a further test is T11, GST-VND7 NAC domain (Arabidopsis thaliana, UniProt Q9C8W9 9-158).
T11 sequence: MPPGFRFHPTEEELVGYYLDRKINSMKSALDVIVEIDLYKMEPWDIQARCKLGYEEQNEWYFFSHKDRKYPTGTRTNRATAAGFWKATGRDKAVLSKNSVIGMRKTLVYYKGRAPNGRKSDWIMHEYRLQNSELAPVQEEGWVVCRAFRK
Particulars: protein: recombinant; tags: GST; chain copies: 2; dsDNA, one strand shown. A digest of the protocol: as §1

The next test addresses GST-WRKY1(266-371) (Arabidopsis thaliana, UniProt Q9SI37 266-371). Particulars: protein: recombinant; tags: GST; dsDNA, one strand shown. The essentials:
as §1

GST-WRKY1(266-371), sequence (Q9SI37 266-371): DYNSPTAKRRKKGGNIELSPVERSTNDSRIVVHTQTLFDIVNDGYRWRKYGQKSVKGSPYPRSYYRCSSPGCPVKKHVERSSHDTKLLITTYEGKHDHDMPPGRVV

On to ACGTAAAG, for which the binding signal came out at 0.402 E-score with GST-ANAC092(1-176); 0.0957 E-score with GST-NTL6(1-168); 0.367 E-score with GST-ANAC019 NAC domain; 0.317 E-score with GST-ANAC055(1-171); 0.301 E-score with GST-ATAF1 NAC domain; 0.421 E-score in test [1]. For the same sequence, the binding signal is 0.255 E-score with GST-NAP(1-166); 0.319 E-score in the test with GST-NST2(1-184); 0.0757 E-score in the test with GST-NTL8 NAC domain; 0.41 E-score with GST-SND1(1-203); 0.359 E-score with GST-VND3 NAC domain; 0.283 E-score with GST-VND7 NAC domain. In addition, the binding signal with GST-WRKY1(266-371) amounted to 0.103 E-score.
In the case of ATGCGTAC, the binding signal with GST-ANAC092(1-176) amounted to 0.362 E-score; in the test with GST-NTL6(1-168) it was 0.0817 E-score; with GST-ANAC019 NAC domain it was 0.191 E-score; in the test with GST-ANAC055(1-171) it was 0.17 E-score; with GST-ATAF1 NAC domain, 0.229 E-score; in [1], 0.414 E-score. The binding signal with GST-NAP(1-166) was found to be 0.237 E-score; with GST-NST2(1-184), 0.192 E-score; with GST-SND1(1-203), 0.292 E-score; in the test with GST-VND3 NAC domain, 0.235 E-score; in the test with GST-VND7 NAC domain, 0.21 E-score; in the test with GST-WRKY1(266-371) it was 0.0545 E-score.
On to AGACGCAA, for which the binding signal came out at 0.453 E-score in the test with GST-ANAC092(1-176); 0.0768 E-score with GST-NTL6(1-168); 0.222 E-score with GST-ANAC019 NAC domain; 0.246 E-score with GST-ANAC055(1-171); 0.262 E-score with GST-ATAF1 NAC domain; 0.462 E-score in test [1]. In addition, the binding signal in the test with GST-NAP(1-166) stood at 0.433 E-score; with GST-NST2(1-184), 0.242 E-score; in the test with GST-NTL8 NAC domain, 0.107 E-score; with GST-SND1(1-203), 0.265 E-score; with GST-VND3 NAC domain, 0.295 E-score; with GST-VND7 NAC domain, 0.276 E-score. Besides, the binding signal in the test with GST-WRKY1(266-371) worked out at 0.0554 E-score.
Turning to ACGTCAAA, the binding signal with GST-ANAC092(1-176) came to 0.333 E-score; in the test with GST-NTL6(1-168), 0.0817 E-score; in the test with GST-ANAC019 NAC domain it was 0.262 E-score; with GST-ANAC055(1-171), 0.245 E-score; with GST-ATAF1 NAC domain it was 0.176 E-score; in test [1] it was 0.372 E-score. For the same sequence, the binding signal with GST-NAP(1-166) came out at 0.194 E-score; with GST-NST2(1-184) it was 0.261 E-score; with GST-SND1(1-203) it was 0.361 E-score; with GST-VND3 NAC domain, 0.252 E-score; in the test with GST-VND7 NAC domain, 0.25 E-score; in the test with GST-WRKY1(266-371), 0.421 E-score.
Take CGTCAAAC: the binding signal stood at 0.109 E-score with GST-ANAC092(1-176); 0.0906 E-score with GST-NTL6(1-168); 0.0928 E-score in the test with GST-ANAC019 NAC domain; 0.163 E-score with GST-ANAC055(1-171); 0.147 E-score with GST-ATAF1 NAC domain; 0.134 E-score in test [1]. The binding signal with GST-NAP(1-166) is 0.0647 E-score; with GST-NST2(1-184), 0.159 E-score; with GST-SND1(1-203), 0.198 E-score; with GST-VND3 NAC domain it was 0.145 E-score; with GST-VND7 NAC domain it was 0.129 E-score; with GST-WRKY1(266-371), 0.44 E-score.
With GTAAGTCA, the binding signal with GST-ANAC092(1-176) is 0.109 E-score; in the test with GST-NTL6(1-168), 0.283 E-score; in the test with GST-ANAC019 NAC domain, 0.134 E-score; with GST-ANAC055(1-171), 0.228 E-score; with GST-ATAF1 NAC domain, 0.238 E-score; in test [1], 0.268 E-score. Moreover, the binding signal came out at 0.0612 E-score with GST-NAP(1-166); 0.21 E-score in the test with GST-NST2(1-184); 0.234 E-score with GST-SND1(1-203); 0.19 E-score with GST-VND3 NAC domain; 0.232 E-score with GST-VND7 NAC domain; 0.429 E-score with GST-WRKY1(266-371).
As for TCACGCAA, the binding signal in the test with GST-ANAC092(1-176) amounted to 0.488 E-score; with GST-NTL6(1-168) it was 0.0728 E-score; in the test with GST-ANAC019 NAC domain, 0.467 E-score; in the test with GST-ANAC055(1-171) it was 0.398 E-score; with GST-ATAF1 NAC domain, 0.336 E-score; in test [1], 0.488 E-score. The binding signal in the test with GST-NAP(1-166) turned out to be 0.433 E-score; with GST-NST2(1-184), 0.396 E-score; with GST-NTL8 NAC domain it was 0.177 E-score; in the test with GST-SND1(1-203), 0.473 E-score; in the test with GST-VND3 NAC domain it was 0.448 E-score; with GST-VND7 NAC domain, 0.462 E-score. Further, the binding signal with GST-WRKY1(266-371) worked out at 0.0966 E-score.
